Here are results for 5 compounds from PubChem BioAssay.

For experiment [1], the system named is PRMT1 (protein arginine N-methyltransferase 1). As to the kind of experiment: PRMT1 binders on small-molecule microarrays, primary screen, biochemical, small-molecule microarray, 635 nm fluorescence (AID 1088).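 Further: binding of Prmt1 protein to compounds spotted on small-molecule microarray slides.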 As to conditions: small-molecule microarray binding, higher = more signal.
A short description of experiment [2]: yeast growth modulation, basal conditions, primary screen, YJM789 clinical isolate, OD600, 24 h (AID 1089).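 Further: growth of clinical yeast isolate S. cerevisiae YJM 789 seeded 1000 cells per well; test concentration not given here.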 As to conditions: S. cerevisiae YJM789 growth, higher = more signal, called active from +8 up or from −8 down.
Experiment [3] can be described thus: fission yeast growth modulation, primary screen, strain 972, OD600, 24 h, no modulator (AID 1090).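 Further: basal condition with compound alone and no growth modifier present; test concentration not given here.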 As to conditions: S. pombe 972 growth, higher = more signal, called active from +8 up or from −8 down.
A short description of experiment [4]: S. cerevisiae growth modulation with rapamycin, primary screen, strain BY4716, OD600, 96 h (AID 1091). Further: test concentration not given here. As to conditions: higher = more signal, called active from +8 up or from −8 down.
The target of experiment [5] is Torsin-1A-interacting protein 2 (Homo sapiens) (UniProt Q8NFQ8). As to the kind of experiment: LULL1 binders on small-molecule microarray, primary screen, cell lysate, human LULL1 lysate, 635/667 nm fluorescence (AID 1092).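 Further: probe is lysate of COS7 cells overexpressing human LULL1; score merges per-feature 667 nm fluorescence with signal-to-noise.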 As to conditions: hLULL1 lysate binding, 635 nm fluorescence, higher = more signal.
The nature of experiment [6]: E. coli growth modulation, two-sided OD650, primary screen, E. coli filamentation project, strain DRC41, 24 h (AID 1093).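 Further: MC1000 strain lacking acrAB efflux and sulA so SOS filamentation is blocked; test concentration not given here.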 As to conditions: OD650, 24 h, higher = more signal, called active from +8 up or from −8 down.
The nature of experiment [7]: small-molecule microarray binders of probe aLefty2, primary screen, biochemical, biotinylated probe, 635/667 nm fluorescence (AID 1094).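 Further: score merges spot fluorescence near 667 nm with spot signal-to-noise ratio.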 As to conditions: higher = more signal.
Experiment [8] has as its system Noggin (protein binding on small-molecule microarray). Nature of the experiment: Noggin binders on small-molecule microarray, primary screen, biochemical, 635/667 nm fluorescence (AID 1095).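 Further: score merges 667 nm feature fluorescence with signal to noise over triplicate slides.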 As to conditions: 635 nm fluorescence, higher = more signal.
In experiment [9] the target is Neurogenic locus notch homolog protein 3 (Homo sapiens) (UniProt Q9UM47). Nature of the experiment: NOTCH3 binders on small-molecule microarray, primary screen, biochemical, 635/667 nm fluorescence (AID 1096). As to conditions: NOTCH3 binding, 635 nm fluorescence, higher = more signal.
The nature of experiment [10]: small-molecule microarray binders of probe aEGFR, primary screen, biochemical, biotinylated probe, 635/667 nm fluorescence (AID 1097).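 Further: probe is a biotinylated anti-EGFR antibody binding compounds printed on slides; score combines fluorescence near 667 nm and signal to noise of each spot.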 As to conditions: higher = more signal.
The test system of experiment [11] is Plasmodium falciparum Sir2 (PF13_0152, Sir2A). Nature of the experiment: pfSir2 binders on small-molecule microarrays, primary screen, biochemical, small-molecule microarray, 635 nm fluorescence (AID 1098).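 Further: score merges spot fluorescence intensity with its signal-to-noise ratio.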 As to conditions: small-molecule microarray binding, fluorescence 635 nm; higher = more signal.
Experiment [12] is described as follows: small-molecule microarray binders of probe aDKK1, primary screen, biochemical, biotinylated probe, 635/667 nm fluorescence (AID 1099).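 Further: score merges 667nm spot fluorescence with signal to noise across triplicate slides; reference of the scale not given here.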 As to conditions: higher = more signal.
Experiment [13] in a line: small-molecule microarray binders of probe aCHRDL2, primary screen, biochemical, biotinylated probe, 635/667 nm fluorescence (AID 1100). As to conditions: higher = more signal.
A short description of experiment [14]: splicing luciferase reporter signal modulators, primary screen, spliceosome inhibition project, cell-based, HEK293, splice +/- reporter (AID 1101).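 Further: HEK293 cells carrying a splicing-competent luciferase reporter gene; test concentration not given here.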 As to conditions: luminescence, 24 h, higher = more signal, called active from +8 up or from −8 down. On the technique in general: In a reporter assay the amount or activity of a reporter protein is the signal.
Experiment [15] deals with Fibroblast growth factor 10 (Homo sapiens) (UniProt O15520). As to the kind of experiment: FGF10 binders on small-molecule microarrays, primary screen, biochemical, small-molecule microarray, 635 nm fluorescence (AID 1102). As to conditions: FGF10 binding, fluorescence 635 nm, higher = more signal.
Experiment [16] relates to glycogen synthase kinase-3 (GSK3A per assay name; protocol says GSK3B). As to the kind of experiment: GSK3 binders on small-molecule microarrays, primary screen, biochemical, small-molecule microarray, 635 nm fluorescence, GSK3A (AID 1103). Further: the record names both GSK3A and GSK3B. As to conditions: small-molecule microarray binding, fluorescence 635 nm; higher = more signal.
For experiment [17], the target named is Epidermal growth factor receptor (Homo sapiens) (UniProt P00533). As to the kind of experiment: EGFR binders on small-molecule microarrays, primary screen, biochemical, small-molecule microarray, 635 nm fluorescence (AID 1104).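 Further: score merges 667 nm emission intensity with spot signal to noise over triplicate slides.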 As to conditions: EGFR binding, higher = more signal.
The target of experiment [18] is Follistatin-related protein 3 (Homo sapiens) (UniProt O95633). As to the kind of experiment: FSTL3 binders on small-molecule microarrays, primary screen, biochemical, small-molecule microarray, 635 nm fluorescence (AID 1105).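 Further: score merges emission near 667 nm and signal to noise per printed spot across three slides.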 As to conditions: FSTL3 binding, higher = more signal.
The target of experiment [19] is Dickkopf-related protein 1 (Homo sapiens) (UniProt O94907). Nature of the experiment: DKK1 binders on small-molecule microarrays, primary screen, biochemical, small-molecule microarray, 635 nm fluorescence scan (AID 1106).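 Further: score merges emission near 667 nm with signal to noise over three replicate slides.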 As to conditions: DKK1 binding, higher = more signal.
Experiment [20] concerns Inhibin beta A chain (activin A). As to the kind of experiment: INHBA (activin A) binders on microarrays, primary screen, biochemical, small-molecule microarray, 635 nm fluorescence scan (AID 1107).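 Further: mouse activin A protein probed at 4.33 µg/mL on printed slides; score merges bound-protein fluorescence near 667 nm with spot signal-to-noise.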 As to conditions: small-molecule microarray binding, higher = more signal.

The structures appear in SMILES notation. The source made the active and inactive calls.

Chain of Torsin-1A-interacting protein 2 (Homo sapiens) (Q8NFQ8 whole entry, looked up): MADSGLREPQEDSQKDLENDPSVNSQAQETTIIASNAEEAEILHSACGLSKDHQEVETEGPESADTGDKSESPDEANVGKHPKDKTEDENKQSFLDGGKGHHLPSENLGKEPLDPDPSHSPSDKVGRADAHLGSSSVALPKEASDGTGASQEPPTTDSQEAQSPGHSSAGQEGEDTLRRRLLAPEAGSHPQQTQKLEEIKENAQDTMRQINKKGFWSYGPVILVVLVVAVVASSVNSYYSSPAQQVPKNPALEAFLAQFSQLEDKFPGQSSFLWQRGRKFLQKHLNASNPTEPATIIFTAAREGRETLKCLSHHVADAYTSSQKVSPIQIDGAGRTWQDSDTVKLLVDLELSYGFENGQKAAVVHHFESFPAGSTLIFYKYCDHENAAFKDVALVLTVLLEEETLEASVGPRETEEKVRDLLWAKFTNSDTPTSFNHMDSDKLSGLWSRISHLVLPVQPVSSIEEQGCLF
Chain of Fibroblast growth factor 10 (Homo sapiens) (O15520 whole entry, looked up): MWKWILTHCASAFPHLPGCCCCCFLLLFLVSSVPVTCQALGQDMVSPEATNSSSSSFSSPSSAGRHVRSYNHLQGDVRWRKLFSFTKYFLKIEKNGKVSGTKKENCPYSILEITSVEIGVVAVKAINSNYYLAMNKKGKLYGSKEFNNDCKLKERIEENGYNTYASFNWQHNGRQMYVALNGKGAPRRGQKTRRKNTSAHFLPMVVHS
Chain of Dickkopf-related protein 1 (Homo sapiens) (O94907 whole entry, looked up): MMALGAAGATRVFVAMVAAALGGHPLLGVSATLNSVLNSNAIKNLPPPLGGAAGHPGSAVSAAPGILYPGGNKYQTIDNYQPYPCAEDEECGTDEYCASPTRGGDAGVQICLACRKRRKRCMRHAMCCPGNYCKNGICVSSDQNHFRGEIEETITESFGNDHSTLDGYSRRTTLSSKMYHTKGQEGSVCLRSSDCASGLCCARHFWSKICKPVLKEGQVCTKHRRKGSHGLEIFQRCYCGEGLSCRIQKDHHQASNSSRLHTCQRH
Chain of Follistatin-related protein 3 (Homo sapiens) (O95633 whole entry, looked up): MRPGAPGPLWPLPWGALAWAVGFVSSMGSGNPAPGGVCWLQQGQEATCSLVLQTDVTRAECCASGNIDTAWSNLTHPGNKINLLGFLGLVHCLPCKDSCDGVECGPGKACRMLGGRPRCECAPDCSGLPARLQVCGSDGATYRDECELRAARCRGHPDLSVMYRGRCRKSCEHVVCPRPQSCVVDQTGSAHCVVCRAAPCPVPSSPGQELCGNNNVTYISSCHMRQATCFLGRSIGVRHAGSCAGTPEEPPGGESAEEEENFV
Chain of Neurogenic locus notch homolog protein 3 (Homo sapiens) (Q9UM47 whole entry, looked up): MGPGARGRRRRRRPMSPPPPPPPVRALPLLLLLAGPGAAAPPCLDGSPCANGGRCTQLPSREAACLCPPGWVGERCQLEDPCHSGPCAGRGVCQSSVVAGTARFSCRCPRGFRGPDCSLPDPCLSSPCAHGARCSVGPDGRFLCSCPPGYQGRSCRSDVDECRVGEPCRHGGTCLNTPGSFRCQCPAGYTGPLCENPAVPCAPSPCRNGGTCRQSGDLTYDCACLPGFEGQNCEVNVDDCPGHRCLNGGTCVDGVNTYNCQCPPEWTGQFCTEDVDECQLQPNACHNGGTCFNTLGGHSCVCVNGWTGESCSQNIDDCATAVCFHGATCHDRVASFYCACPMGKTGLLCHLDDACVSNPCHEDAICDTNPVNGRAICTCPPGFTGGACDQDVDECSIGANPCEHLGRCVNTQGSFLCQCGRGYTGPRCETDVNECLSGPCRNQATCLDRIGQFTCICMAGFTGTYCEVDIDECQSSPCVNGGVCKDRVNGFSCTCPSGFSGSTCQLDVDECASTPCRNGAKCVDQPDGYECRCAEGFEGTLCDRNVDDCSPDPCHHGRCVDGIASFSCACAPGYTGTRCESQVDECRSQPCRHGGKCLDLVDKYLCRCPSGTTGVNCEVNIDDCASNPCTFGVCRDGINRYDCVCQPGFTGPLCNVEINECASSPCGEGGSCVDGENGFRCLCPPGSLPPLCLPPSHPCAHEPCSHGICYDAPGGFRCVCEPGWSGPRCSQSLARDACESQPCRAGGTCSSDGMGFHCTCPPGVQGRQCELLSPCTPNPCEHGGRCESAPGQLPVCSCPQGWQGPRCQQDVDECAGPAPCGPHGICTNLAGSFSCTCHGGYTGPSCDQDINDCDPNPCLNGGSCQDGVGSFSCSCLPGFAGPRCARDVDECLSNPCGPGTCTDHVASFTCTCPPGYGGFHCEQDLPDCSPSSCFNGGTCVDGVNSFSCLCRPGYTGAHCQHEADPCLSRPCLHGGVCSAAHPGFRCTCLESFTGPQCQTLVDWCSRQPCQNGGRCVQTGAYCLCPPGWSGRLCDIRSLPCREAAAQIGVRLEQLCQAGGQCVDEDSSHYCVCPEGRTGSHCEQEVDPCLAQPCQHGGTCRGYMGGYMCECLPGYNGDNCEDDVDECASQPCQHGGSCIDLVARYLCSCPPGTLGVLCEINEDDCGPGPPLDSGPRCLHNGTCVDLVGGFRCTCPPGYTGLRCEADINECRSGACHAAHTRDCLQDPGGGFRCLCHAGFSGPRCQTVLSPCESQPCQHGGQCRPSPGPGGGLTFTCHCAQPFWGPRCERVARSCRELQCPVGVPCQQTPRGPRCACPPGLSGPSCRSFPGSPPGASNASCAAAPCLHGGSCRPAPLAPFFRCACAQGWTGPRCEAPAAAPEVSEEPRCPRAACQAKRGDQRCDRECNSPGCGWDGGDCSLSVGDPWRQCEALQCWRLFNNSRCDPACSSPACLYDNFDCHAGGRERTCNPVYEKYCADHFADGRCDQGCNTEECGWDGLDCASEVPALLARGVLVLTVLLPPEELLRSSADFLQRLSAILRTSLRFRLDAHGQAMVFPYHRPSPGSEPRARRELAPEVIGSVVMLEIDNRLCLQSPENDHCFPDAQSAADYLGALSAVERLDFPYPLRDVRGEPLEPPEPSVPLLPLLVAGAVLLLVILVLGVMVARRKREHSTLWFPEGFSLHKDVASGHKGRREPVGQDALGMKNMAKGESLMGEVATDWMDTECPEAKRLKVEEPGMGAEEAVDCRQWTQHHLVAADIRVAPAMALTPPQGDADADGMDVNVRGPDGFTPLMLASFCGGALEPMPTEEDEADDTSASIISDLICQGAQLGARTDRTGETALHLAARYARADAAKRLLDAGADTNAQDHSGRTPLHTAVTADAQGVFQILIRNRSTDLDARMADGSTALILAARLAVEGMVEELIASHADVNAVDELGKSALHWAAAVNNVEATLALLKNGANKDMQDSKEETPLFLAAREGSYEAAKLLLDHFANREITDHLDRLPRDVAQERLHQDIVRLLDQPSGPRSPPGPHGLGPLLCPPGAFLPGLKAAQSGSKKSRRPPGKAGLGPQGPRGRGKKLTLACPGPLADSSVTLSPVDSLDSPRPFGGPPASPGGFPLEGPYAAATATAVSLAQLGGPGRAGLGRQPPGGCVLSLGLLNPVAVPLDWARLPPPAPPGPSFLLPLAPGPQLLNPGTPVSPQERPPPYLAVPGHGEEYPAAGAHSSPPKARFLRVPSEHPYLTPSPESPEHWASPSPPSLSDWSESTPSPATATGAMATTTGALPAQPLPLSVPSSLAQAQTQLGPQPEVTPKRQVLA
Chain of Epidermal growth factor receptor (Homo sapiens) (P00533 whole entry, looked up): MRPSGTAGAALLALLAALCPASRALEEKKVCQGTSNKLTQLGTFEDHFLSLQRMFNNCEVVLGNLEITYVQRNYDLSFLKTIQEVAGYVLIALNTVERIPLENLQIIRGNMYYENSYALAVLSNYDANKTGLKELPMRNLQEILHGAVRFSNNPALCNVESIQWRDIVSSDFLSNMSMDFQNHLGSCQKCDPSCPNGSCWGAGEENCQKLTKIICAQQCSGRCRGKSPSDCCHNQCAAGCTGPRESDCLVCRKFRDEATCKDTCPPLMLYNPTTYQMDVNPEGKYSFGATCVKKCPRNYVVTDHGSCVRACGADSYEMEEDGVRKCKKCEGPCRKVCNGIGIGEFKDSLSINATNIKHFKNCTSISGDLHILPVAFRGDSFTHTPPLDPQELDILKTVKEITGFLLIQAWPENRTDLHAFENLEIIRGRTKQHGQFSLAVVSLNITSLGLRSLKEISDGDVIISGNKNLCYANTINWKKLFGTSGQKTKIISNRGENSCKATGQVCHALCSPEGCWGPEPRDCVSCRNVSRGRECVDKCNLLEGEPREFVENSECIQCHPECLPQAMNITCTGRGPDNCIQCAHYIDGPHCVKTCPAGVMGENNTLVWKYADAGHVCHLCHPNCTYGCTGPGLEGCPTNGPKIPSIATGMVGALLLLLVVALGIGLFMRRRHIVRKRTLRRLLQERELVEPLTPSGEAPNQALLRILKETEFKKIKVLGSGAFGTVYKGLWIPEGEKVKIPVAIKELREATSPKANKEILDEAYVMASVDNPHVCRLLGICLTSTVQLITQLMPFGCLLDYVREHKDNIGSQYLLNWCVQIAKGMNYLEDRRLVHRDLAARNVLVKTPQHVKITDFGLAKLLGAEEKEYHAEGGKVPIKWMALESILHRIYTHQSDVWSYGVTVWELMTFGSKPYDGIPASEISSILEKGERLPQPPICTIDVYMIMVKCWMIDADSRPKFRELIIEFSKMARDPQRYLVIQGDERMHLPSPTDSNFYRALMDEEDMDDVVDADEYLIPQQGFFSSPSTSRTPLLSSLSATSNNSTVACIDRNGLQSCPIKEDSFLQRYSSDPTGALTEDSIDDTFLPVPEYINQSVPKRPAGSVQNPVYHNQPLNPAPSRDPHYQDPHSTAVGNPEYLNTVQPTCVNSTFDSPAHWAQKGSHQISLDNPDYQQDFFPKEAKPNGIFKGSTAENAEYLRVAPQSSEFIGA

As for `O=C1O[C@@H](c2ccccc2)[C@@H](c2ccccc2)N2[C@@H](c3ccc(O)cc3)[C@]3(C(=O)Nc4ccccc43)[C@@H](C(=O)NC[C@H](O)c3ccccc3)[C@H]12`, the composite z-score in experiment [1] was 0.867; in experiment [5] it was 2.02; in experiment [7], -0.12; in experiment [8] it was 0.753; in experiment [9], 0.0385; in experiment [10], -0.112. Further, the composite z-score in experiment [11] is 0.851; in [12] it was -0.139; in experiment [13] it was 0.0547; in [15], 0.117; in experiment [16], -1.28; in experiment [17], 0.249. The results for the composite z-score in experiment [18], in [19] and in experiment [20] were 0.244, 0.259 and -0.297, respectively. Moreover, the z-score is 0.3 (inactive) in experiment [2]; 0.572 (inactive) in [3]; 1.49 (inactive) in experiment [4]; 1.76 (inactive) in experiment [6]; 0.576 (inactive) in experiment [14].
Turning to `CCCCCCCCCCC(O)C1C=CC2C(=O)N(c3ccccc3)C(=O)C2N1Nc1ccc([N+](=O)[O-])cc1` (stereo not given), the composite z-score in experiment [1] is 1.57; in experiment [5], 3.25; in experiment [7] it was -0.0059; in experiment [8], 0.186; in experiment [9], 1.09; in experiment [10] it was -0.0828. Further, the composite z-score is 1.34 in experiment [11]; -0.101 in experiment [12]; 0.584 in [13]; 0.668 in experiment [15]; 1.29 in experiment [16]; 0.352 in experiment [17]. Further, the composite z-score in [18] was determined as 1.01; in [19] it was 0.0052; in experiment [20] it was 0.559. Also, the z-score was 0.0819 (inactive) in [2]; 0.23 (inactive) in experiment [3]; 26.7 (active) in experiment [4]; -0.734 (inactive) in [6]; 0.823 (inactive) in experiment [14].
For the compound `C[n+]1ccc2ccc(O)cc2c1`, the composite z-score was 1.56 in experiment [1]; 1.14 in experiment [5]; -0.0562 in experiment [7]; 1.01 in experiment [8]; 1.05 in experiment [9]; -0.0453 in [10]. Besides, the composite z-score in experiment [11] is -0.0574; in [12], -0.147; in experiment [13] it was -0.444; in experiment [15] it was 1.07; in experiment [16], 0.534; in experiment [17], 1.19. In addition, the composite z-score in [18] was 1.45; in [19] it was 1.31; in experiment [20], 1.53. In addition, the z-score was 0.0119 (inactive) in experiment [2]; -0.208 (inactive) in experiment [3]; 2.96 (inactive) in experiment [4]; -0.992 (inactive) in [6]; 0.526 (inactive) in experiment [14].
As for `[N-]=[N+]=Nc1ccccc1[C@H]1OC(c2ccc(OCCCO)cc2)=N[C@@]1(CCS(=O)(=O)c1ccccc1)C(=O)N1CCOCC1`, the composite z-score in experiment [1] is 1.55; in experiment [5] it was 3.1; in experiment [7] it was 0.766; in experiment [8], 0.245; in experiment [9] it was 1.09; in experiment [10] it was 0.561. Moreover, the composite z-score in experiment [11] is 1.5; in experiment [12] it was 1.8; in experiment [13] it was 1.46; in experiment [15], 1.26; in experiment [16], 1.16; in [17], 0.211. Further, the composite z-score was 0.924 in experiment [18], -0.169 in experiment [19] and 0.891 in experiment [20]. Moreover, the z-score in experiment [2] was 1.17 (inactive); in experiment [3], 0.403 (inactive); in experiment [4] it was 4.39 (inactive); in experiment [6], 1.1 (inactive); in experiment [14], -0.829 (inactive).
In the case of `COC(=O)[C@@]1(Cc2ccc(OC)cc2)[C@H]2c3cc(C(=O)N(C)C)n(Cc4ccc(OC)c(OC)c4)c3C[C@H]2CN1C(=O)c1ccccc1`, the composite z-score in experiment [1] was 1.58; in experiment [5] it was 3.65; in experiment [7], 0.401; in experiment [8] it was -0.356; in experiment [9] it was 1.03; in experiment [10] it was 0.288. In addition, the composite z-score in experiment [11] came out at 0.851; in [12], 0.476; in [13], 1.16; in [15] it was 0.81; in [16], 1.28; in experiment [17], 0.149. The composite z-score in [18] is 0.943; in [19] it was -0.649; in experiment [20] it was 0.807. Moreover, the z-score in experiment [2] was 1.04 (inactive); in [3], 2.35 (inactive); in experiment [4], 4.24 (inactive); in [6], -0.841 (inactive); in experiment [14], -2.25 (inactive).
